Source: PubChem BioAssay
Activity calls are given as the source filed them.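 How the source made its calls, unless noted: active means inhibition of the reporter signal at or above 50%; inactive means inhibition below 50%.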

Key:
[1] = inhibitors of TNFa-induced NFkB p65 translocation, primary screen, imaging, HUVEC, MLSMR starter and 10KST1 sets (AID 438;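 active means inhibition above 20% together with a positive visual image hit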;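 further: compound added about 3h40 before a 20 min TNFalpha stimulation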;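 on inhibition: signal is the nuclear over cytoplasmic p65 intensity ratio per well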); details: HUVEC TNFa-induced p65 nuclear translocation; cell count: measured here: nuclei count (cytotoxicity indicator), at 2.08 µM; inhibition: at 2 µM, stronger effect = higher value, 0% TNFa-plus-vehicle, 100% no-TNFa wells
[2] = inhibitors of mutant huntingtin aggregation, primary screen, imaging, exon1htt(103Q)mCFP cells, high-content imaging (AID 483;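 active means visual image review flags a hit and inhibition of aggregation exceeds 20%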;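 further: compound exposure lasted 3 days before fixation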;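 on nuclei count: percent of the per-plate median nuclei count of sample wells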); details: exon1htt(103Q)mCFP cell line, aggregate imaging, at 2 µM; inhibition of aggregation: stronger effect = higher value; nuclei count: measured here: cell count, toxicity
[3] = inhibitors of E-selectin induction by TNFa, primary screen, imaging, HUVEC, immunofluorescence, MLSMR starter and 10KST1 sets (AID 487;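 active means visually confirmed hit in the image check and inhibition above 20%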;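 on inhibition: signal is fraction of cell area covered by stained E-selectin grains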;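 on nuclei count: 100% = median nuclei count of all wells on the same plate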); details: HUVEC TNFalpha-induced E-selectin immunofluorescence imaging, at 2 µM; inhibition: stronger effect = higher value; nuclei count: measured here: cell number, toxicity
[4] = target: Voltage-gated potassium channel subunit beta-2 (Rattus norvegicus) (UniProt P62483); assay: KvBeta enzyme negative modulators, primary screen, biochemical, NADPH fluorescence (AID 622;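 active means fluorescence slope higher than the sample average by over 3 SD, cut at about -0.22 in these data, passing the limit was not always enough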;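 further: slope of raw intensity against log time taken from 70 to 1610 s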); details: recombinant KvBeta, 4-cyanobenzaldehyde reduction, at 10 µM, stronger effect = higher value
Chain of Voltage-gated potassium channel subunit beta-2 (Rattus norvegicus) (P62483 whole entry, looked up): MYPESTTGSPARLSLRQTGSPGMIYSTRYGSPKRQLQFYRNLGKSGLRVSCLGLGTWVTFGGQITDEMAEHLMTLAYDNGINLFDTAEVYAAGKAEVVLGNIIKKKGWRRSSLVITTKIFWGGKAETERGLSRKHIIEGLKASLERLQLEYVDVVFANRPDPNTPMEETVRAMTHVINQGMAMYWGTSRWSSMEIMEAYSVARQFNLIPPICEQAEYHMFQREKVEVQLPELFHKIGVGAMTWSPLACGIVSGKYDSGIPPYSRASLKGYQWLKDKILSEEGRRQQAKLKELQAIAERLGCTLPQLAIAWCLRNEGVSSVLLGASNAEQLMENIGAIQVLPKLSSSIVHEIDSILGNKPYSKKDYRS

[5] = target: Voltage-gated potassium channel subunit beta-2 (Rattus norvegicus) (UniProt P62483); assay: KvBeta positive modulators, primary screen, biochemical, NADPH fluorescence (AID 623;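 active means NADPH fluorescence slope more negative than the mean of all samples by about 3 SD, 99.7% confidence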;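 further: fluorescence intensity change per second fitted from 20 to 320 s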); details: Recombinant KvBeta, NADPH fluorescence decrease slope, 10 min; at 10 µM; stronger effect = lower value
[6] = target: Alpha-2C adrenergic receptor (Homo sapiens) (UniProt P18825); assay: modulators of alpha2C/GIRK thallium flux, primary screen, cell-based, HEK293 alpha2C/GIRK1/2 (AID 624;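 active means fluorescence slope after compound addition differing from the mean of all screened samples at 99.7% confidence, in either direction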;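 further: slope of fluorescence ratio to pre-addition baseline per second over 15 to 24 s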); details: thallium flux BTC fluorescence, at 10 µM, actives lie on both sides
Chain of Alpha-2C adrenergic receptor (Homo sapiens) (P18825 whole entry, looked up): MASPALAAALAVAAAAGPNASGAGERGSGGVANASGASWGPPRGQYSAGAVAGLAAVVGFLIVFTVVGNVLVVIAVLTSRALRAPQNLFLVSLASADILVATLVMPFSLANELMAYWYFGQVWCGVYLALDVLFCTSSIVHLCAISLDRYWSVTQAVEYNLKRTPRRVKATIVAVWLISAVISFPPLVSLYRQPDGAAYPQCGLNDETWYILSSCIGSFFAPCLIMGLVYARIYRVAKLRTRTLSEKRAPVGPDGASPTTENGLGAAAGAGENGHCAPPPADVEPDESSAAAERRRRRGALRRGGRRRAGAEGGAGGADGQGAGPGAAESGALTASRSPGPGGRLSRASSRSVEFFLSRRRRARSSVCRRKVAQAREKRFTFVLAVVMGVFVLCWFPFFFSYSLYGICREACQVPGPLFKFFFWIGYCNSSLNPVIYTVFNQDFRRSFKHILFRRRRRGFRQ

[7] = inhibitors of Sendai virus-induced IRF3 signaling, primary screen, TLR/RLR signaling modifier project, cell-based, Sendai virus stimulus, luciferase, 10K MLSCN set (AID 602276;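 active means inhibition at or above 50% at 10 µM; inactive means inhibition below 50%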;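 further: firefly luciferase from ISG56 promoter only with Renilla not read in this screen; 0% = Sendai virus plus DMSO and 100% = medium plus DMSO without virus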); details: HEK293 RL24 IRF3 luciferase reporter, at 10 µM, stronger effect = higher value
[8] = inhibitors of poly I:C-induced TLR3 signaling, primary screen, cell-based, poly I:C stimulus, luciferase, 10K MLSCN set (AID 602277); details: HEK293-TLR3 RL24 IRF3 luciferase reporter, at 10 µM, stronger effect = higher value

Row | Structure (SMILES) | cell count [1] | inhibition [1] | inhibition of aggregation [2] | nuclei count [2] | inhibition [3] | nuclei count [3] | fluorescence slope [4] | NADPH fluorescence slope [5] | slope [6] | inhibition [7] | inhibition [8]
1 | O=C(CSCc1ccccn1)Nc1ccccc1 | 312 | -8% (inactive) | 21.9% (inactive) | 95.1% | 4.8% (inactive) | 98.8% | -0.437 (inactive) | -4.9e-05 (inactive) | 0.00582 (inactive) | -30.9% (inactive) | -49% (inactive)
2 | COC(=O)CC1C(=O)NCCN1C(=O)NC1CCCCC1 (centres undefined) | 714 | -4.5% (inactive) | -18.8% (inactive) | 110% | -116% (inactive) | 110% | -0.559 (inactive) | -1.3e-05 (inactive) | 0.0059 (inactive) | -2.45% (inactive) | 2.41% (inactive)
3 | c1ccc(-n2cnc3cc(NCc4ccccn4)ccc32)cc1 | 469 | -5.7% (inactive) | 25.1% (inactive) | 102% | -28.1% (inactive) | 183% | -0.596 (inactive) | -4.4e-05 (inactive) | 0.00529 (inactive) | 20.8% (inactive) | -8.3% (inactive)
4 | CC(NC(=O)Cc1cccs1)c1ccc2c(c1)OCO2 (centres undefined) | 333 | 5.1% (inactive) | -3.8% (inactive) | 104% | -9.2% (inactive) | 109% | -0.609 (inactive) | -2.4e-05 (inactive) | 0.00364 (inactive) | 14.9% (inactive) | 4.01% (inactive)
5 | CC(CC(=O)NC1CCSC1=O)c1ccccc1 (centres undefined) | 396 | -4.2% (inactive) | 8.2% (inactive) | 102% | -43.3% (inactive) | 124% | -0.452 (inactive) | 3.8e-05 (inactive) | 0.00567 (inactive) | -7.84% (inactive) | 17% (inactive)
6 | CCOc1ccc(N2CC(C(=O)NCCc3ccc(OC)c(OC)c3)CC2=O)cc1 (centres undefined) | 458 | -3.8% (inactive) | -9.6% (inactive) | 112% | -59.3% (inactive) | 163% | -0.456 (inactive) | -3.5e-05 (inactive) | 0.00548 (inactive) | 20.4% (inactive) | 25.1% (inactive)
7 | CCSc1nnc(NC(=O)CSc2nnc(Cc3cccn3C)n2-c2ccc(C)cc2)s1 | 601 | -12.3% (inactive) | -2.6% (inactive) | 112% | 16.8% (inactive) | 75.5% | -0.596 (inactive) | 1.3e-06 (inactive) | 0.00655 (inactive) | 3.74% (inactive) | 10.5% (inactive)
8 | CC(O)CN1C(=O)C(CC(=O)Nc2ccc(Cl)cc2)SC1=Nc1ccccc1 (centres undefined) | 671 | -3.9% (inactive) | -11.8% (inactive) | 119% | -16.8% (inactive) | 116% | -0.453 (inactive) | -0.000376 (inactive) | 0.00536 (inactive) | 2.35% (inactive) | 11.1% (inactive)
9 | Cn1c(C(=O)NCC2CCCO2)cc2c(=O)n(C)c3ccccc3c21 (centres undefined) | 658 | -5.5% (inactive) | -1.8% (inactive) | 115% | -71.5% (inactive) | 107% | -0.583 (inactive) | -3.1e-05 (inactive) | 0.00806 (inactive) | 7.53% (inactive) | 19% (inactive)
10 | Cc1ccc2c(c1)N(CC(=O)Nc1ccc3c(c1)OCCO3)C(=O)CO2 | 362 | -4.9% (inactive) | -2.2% (inactive) | 84.3% | -6.2% (inactive) | 104% | -0.293 (inactive) | -5e-05 (inactive) | 0.0057 (inactive) | 38.1% (inactive) | 99.4% (active)
11 | Cc1nn(C)c(C)c1NC(=O)CSc1nc(Cc2ccccc2)nc2c1cnn2-c1ccccc1 | 360 | -0.5% (inactive) | -17.9% (inactive) | 105% | -127% (inactive) | 121% | -0.491 (inactive) | -6.6e-05 (inactive) | 0.00793 (inactive) | 12% (inactive) | 3.8% (inactive)
12 | CC(C)C(=O)Nc1ccc2c(c1)nc1n2CCSC1 | 378 | -2.5% (inactive) | -0.8% (inactive) | 113% | -3.7% (inactive) | 109% | -0.361 (inactive) | 1.9e-05 (inactive) | 0.00311 (inactive) | -12.7% (inactive) | -20.2% (inactive)
13 | CC(C)(C)NC(=O)NC(=O)COc1ccccc1C#N | 432 | -28.2% (inactive) | -6.3% (inactive) | 108% | -27% (inactive) | 139% | -0.591 (inactive) | 8.6e-06 (inactive) | 0.0068 (inactive) | 2.8% (inactive) | -67.2% (inactive)
14 | CC(=NCC1CCNCC1)C1=C(O)CC(C)(C)CC1=O | 663 | -11% (inactive) | -14.1% (inactive) | 113% | 12.1% (inactive) | 132% | -0.499 (inactive) | 4e-06 (inactive) | 0.00593 (inactive) | 4.83% (inactive) | 23.6% (inactive)
